Assay outcomes from PubChem BioAssay.
The list is a sample of the results.
Mtb UGM inh – M. tuberculosis UGM enzyme inhibitors, primary screen, biochemical, fluorescence polarization, single point. UDP-galactopyranose mutase (Mycobacterium tuberculosis (strain ATCC 25618 / H37Rv)), …. purified UGM, fluorescence polarization probe displacement. inhibition, % at 10 µM. hit rate 0.06% among 320,000. AID 504406, 2011; in the data active = inhibition above about 10%, passing the limit was not always enough
Rv3671c inh – Rv3671c serine protease inhibitors, primary screen, biochemical, fluorescence polarization, M. tuberculosis H37Rv | P9WHR9 | AID 2606, 2010 | inhibition, % at 5.96 µM | hit rate 0.048% among 320,000; in the data active = inhibition above about 38%;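 also: extracellular domain of Rv3671c used as enzyme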
GDH-TPI inh – GDH-TPI coupling enzyme inhibitors, primary screen, artefact control for M. tuberculosis FBA inhibitor project, biochemical, absorbance, full deck | GDH-TPI coupled enzyme counterscreen, NADH absorbance | inhibition, % at 4.8 µM | hit rate 1.2% among 360,000; in the data active = inhibition above about 30%
Mtb bLac sens – beta-lactam sensitization of Mtb H37Rv, H37Rv; M. tuberculosis H37Rv growth with meropenem, percent inhibition; inhibition, % at 25 µM; hit rate 0.27% among 330,000; call rule not given here;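 also: growth measured after seven days incubation then overnight dye step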
FBA Mtb inh – Mtb FBA enzyme inhibitors, primary screen, biochemical, fluorescence, strain H37Rv. inhibition, % at 1 µM. purified M. tuberculosis FBA, fluorescence read-out. hit rate 2.3% among 360,000; in the data active = inhibition above about 27%
Target sequence (P9WQA3 whole entry, looked up): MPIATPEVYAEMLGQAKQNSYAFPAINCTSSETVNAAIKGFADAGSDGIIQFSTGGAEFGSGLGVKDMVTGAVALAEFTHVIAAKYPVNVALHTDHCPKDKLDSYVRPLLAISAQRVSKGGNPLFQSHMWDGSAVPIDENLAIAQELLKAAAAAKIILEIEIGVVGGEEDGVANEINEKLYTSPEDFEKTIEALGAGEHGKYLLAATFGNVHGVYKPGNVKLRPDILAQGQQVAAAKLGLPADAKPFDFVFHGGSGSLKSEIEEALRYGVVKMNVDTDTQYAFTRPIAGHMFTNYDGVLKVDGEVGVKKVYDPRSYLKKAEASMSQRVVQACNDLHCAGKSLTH
Each line names hits and unclear results; the compound was inactive in the other large screens.

C[C@@]12C(=O)N(c3ccc(Cl)cc3)C(=O)N1[C@@H]1c3ccccc3OC[C@@H]1[C@H]2c1ccccc1	none
CC(=O)Nc1ccc(S(=O)(=O)N(C)CC(=O)OC(C)C(=O)N(C)Cc2ccccc2)cc1 (stereo not given)	none
O=C(NCC1CCCO1)C(c1ccc(F)cc1)N(Cc1ccc2c(c1)OCO2)C(=O)c1ccc(CN2CCOCC2)o1 (stereo not given)	none
Nn1c(SCC(=O)NNC(=O)c2ccccc2)nnc1-c1ccccc1F	none
COc1ccccc1/C=C/C=N/n1c(-c2ccc(Cl)cc2)n[nH]c1=S	none
COc1ccc(NC(=O)NCCCN2CCCC2=O)cc1	none
